Experimental data taken from PubChem BioAssay (EPA / NIEHS).
More than one record can exist for a structure, and the calls need not agree. Active and inactive are the calls of the source. The calls were made as follows: active = hit-call score of the fitted dose curve at least 0.9, where 1 is the maximum; inactive = score below 0.9.

assay: APR_HepG2_p53Act_1hr: Apredica 1-hour HepG2 Assay for p53 Activation (AID 2282671); details: high-content imaging, actives raise or lower the signal
Method: APR_HepG2_1hr is a cell-based, multiplexed-readout assay that uses HepG2, a human liver cell line, with measurements taken at 1 hour after chemical dosing in a 384-well plate.APR_HepG2_p53Act_1hr is one of 10 assay component(s) measured or calculated from the APR_HepG2_1hr assay. It is designed to make measurements of dna content, a form of viability reporter, as detected with fluorescence intensity signals by HCS Fluorescent Imaging technology.Data from the assay component APR_HepG2_p53Act_1hr was analyzed into 1 assay endpoint. This assay endpoint, APR_HepG2_p53Act_1hr, was analyzed with bidirectional fitting relative to DMSO as the negative control and baseline of activity. Using a type of viability reporter, measures of protein for gain or loss-of-signal activity can be used to understand the signaling at the pathway-level as they relate to the gene TP53. Furthermore, this assay endpoint can be referred to as a primary readout, because this assay has produced multiple assay endpoints where this one serves a signaling function. To generalize the intended target to other relatable targets, this assay endpoint is annotated to the dna binding intended target family, where the subfamily is tumor suppressor.
Cells were treated with dimethyl sulfoxide (DMSO) as a solvent control at a final concentration of 0.5% v/v or with compounds in DMSO with a resulting final DMSO concentration of 0.5% v/v. Compound treatment was done at concentrations of 0.39, 0.78, 1.56, 3.12, 6.24, 12.5, 25, 50, 100, and 200 uM in duplicate on each plate. Cells were treated with compounds for 1, 24, or 72 hr. Carbonyl […] m-chloro-phenylhydrazone (CCCP) and taxol were used as positive controls for mitochondrial function and cytoskeletal stability, respectively; DMSO served as the negative control for this experiment. Cells were fixed by the direct addition of 50 uL formaldehyde in Hank's Balanced Salt Solution (HBSS) to a final concentration of 3.7%. After incubation in the fixation medium for 30 min at room temperature (293-298 K), cells were rinsed twice with HBSS and treated with cell permeabilization buffer (16 uL of 0.5% Triton X-100) for 10 min at room temperature (293-298 K) before labeling. For mitochondrial membrane potential and mitochondrial measurements, pre-fixed cells were incubated with 50 uL of MitoTracker Red CMXRos (Invitrogen) at a concentration of 250 nM for 30 min before fixation. In the remaining cases, post-fixed cells were labeled by incubation with a multiplexed mixture of primary antibodies in HBSS for 60 min at room temperature (293-298 K) to detect immunoreactivity of c-Jun (1:500), phospho-histone H3 (1:100), phospho-histone H2A.x (1:200), p53 (1:400), alpha-tubulin (1:200) and Hoechst 33342 (2 ug/mL). Cells were labeled for multiplexed imaging on two separate plates: a) Hoechst 33342, MitoTracker Red, phospho-histone H3, and alpha-tubulin, and b) Hoechst 33342, phospho-histone H2A.x, and c-Jun. A final rinse with HBSS (50 uL) was performed before analysis. The primary and secondary antibodies for the proteins were phospho-histone H3 (rabbit anti-phospho-histone H3 and FITC-donkey anti-rabbit IgG), phospho-histone H2A.x (mouse anti-phospho-histone H2A.x and FITC-donkey anti-mouse IgG), c-Jun (rabbit anti-phospho-c-Jun and Cy3-donkey anti-rabbit IgG), p53 (sheep anti-p53 and Cy5-donkey anti-sheep IgG), alpha-tubulin (mouse anti-alpha-tubulin and Cy5-donkey anti-mouse IgG). These antibodies are available as the CellCiphr HepG2 assay kit (Millipore).Digital images of each well were captured using a Cellomics ArrayScan VTI (Thermo Scientific Cellomics) (0.8 NA objective, 0.63x optical coupler, and XF-93 filter set) at 20x magnification. The images were acquired using the autofocus feature of the ArrayScan instrument, which entails the following steps. First, the camera focuses on channel 1 (Hoechst 33342), where nuclei are identified. Second, a Z offset of 1 um is used for capturing mitochondria (MitoTracker Red). […]

Compound	outcome	AC50
COC(=O)C(C)Oc1ccc(Oc2ccc(Cl)cc2Cl)cc1 (stereo not given)	inactive	
COc1cnc(OC)n2nc(NS(=O)(=O)c3c(OCC(F)F)cccc3C(F)(F)F)nc12	inactive	
CC(C)(C)c1ccc(CSc2cnn(C(C)(C)C)c(=O)c2Cl)cc1	inactive	
CCOC(=O)C(Cl)Cc1cc(-n2nc(C)n(C(F)F)c2=O)c(F)cc1Cl (stereo not given)	inactive	
CCOC(=O)CC(SP(=S)(OC)OC)C(=O)OCC (stereo not given)	inactive	
CCCCNC(=O)n1c(NC(=O)OC)nc2ccccc21	inactive	
CC(C)Oc1cc(-n2nc(C(C)(C)C)oc2=O)c(Cl)cc1Cl	inactive	
Cc1cc(Cl)ccc1OCC(=O)O	inactive	
C=CCC1=C(C)[C@@H](OC(=O)[C@@H]2[C@@H](C=C(C)C)C2(C)C)CC1=O	inactive	
CCOP(=S)(OCC)SCn1c(=O)oc2cc(Cl)ccc21	inactive	
OC(c1ccc(Cl)cc1)(c1cncnc1)c1ccccc1Cl (stereo not given)	inactive	
CCON=C(CC)C1=C(O)CC(c2c(C)cc(C)cc2C)CC1=O (stereo not given)	inactive	
CCOc1cc(Oc2ccc(C(F)(F)F)cc2Cl)ccc1[N+](=O)[O-]	inactive	
CC1COC(Cn2cncn2)(c2ccc(Oc3ccc(Cl)cc3)cc2Cl)O1 (stereo not given)	inactive	
COc1nc(NC(C)C)nc(NC(C)C)n1	inactive	
COP(N)(=O)SC (stereo not given)	inactive	
COC(=O)C=C(C)OP(=O)(OC)OC	inactive	
CN(C)C(=S)SSC(=S)N(C)C	inactive	
CC(Oc1ccc(Cl)cc1Cl)C(=O)O (stereo not given)	inactive	
COC(=O)N(OC)c1ccccc1COc1ccn(-c2ccc(Cl)cc2)n1	inactive	

Compound	outcome	AC50
COC(=O)c1ccccc1C(=O)OC	inactive	
CCNc1nc(Cl)nc(NCC)n1	inactive	
CO/C=C(/C(=O)OC)c1ccccc1Oc1cc(Oc2ccccc2C#N)ncn1	inactive	
COc1nc(C)nc(NC(=O)NS(=O)(=O)c2ccccc2Cl)n1	inactive	
CCc1nn(C)c(C(=O)NCc2ccc(C(C)(C)C)cc2)c1Cl	inactive	
O=C(O)c1nc(Cl)ccc1Cl	inactive	
Cc1ccc(-c2c(Cl)nc(C#N)n2S(=O)(=O)N(C)C)cc1	inactive	
Oc1ccccc1-c1ccccc1	inactive	
Cc1c(F)c(F)c(COC(=O)C2C(/C=C(\Cl)C(F)(F)F)C2(C)C)c(F)c1F (stereo not given)	inactive	
CNC(=S)S	inactive	
C#CCOS(=O)OC1CCCCC1Oc1ccc(C(C)(C)C)cc1 (stereo not given)	inactive	
CCNc1nc(Cl)nc(NC(C)C)n1	inactive	
CCCCNC(=O)OCC#CI	inactive	54.5 µM (active)
CCCCOC(=O)c1ccccc1C(=O)OCCCC	inactive	
CCCC1COC(Cn2cncn2)(c2ccc(Cl)cc2Cl)O1 (stereo not given)	inactive	
O=C(Nc1ccccc1)Nc1ccnc(Cl)c1	inactive	
N#CC(CCc1ccc(Cl)cc1)(Cn1cncn1)c1ccccc1 (stereo not given)	inactive	
COP(=S)(OC)Oc1nc(Cl)c(Cl)cc1Cl	inactive	
C=CCC1=C(C)C(OC(=O)C2C(C=C(C)C)C2(C)C)CC1=O (stereo not given)	inactive	
